Measurements as given in article PMC11006913.

What was measured:
Test in all cases: PBM; 200 nM protein, PBS
Details in all cases: dsDNA, one strand shown
PROP1 [1] = target: PROP1 (Homo sapiens, UniProt O75360 56-141)
PROP1 [2] = target: PROP1 (Homo sapiens, UniProt O75360 56-141, R99H)
PROP1 [3] = target: PROP1 (Homo sapiens, UniProt O75360 56-141, F88S)
VAX1 = VAX1 (Homo sapiens, UniProt Q5SQQ9 86-172)
HESX1 = HESX1 (Homo sapiens, UniProt Q9UBX0 95-180, R109Q)
Sequence of HESX1 (Q9UBX0 95-180 R109Q): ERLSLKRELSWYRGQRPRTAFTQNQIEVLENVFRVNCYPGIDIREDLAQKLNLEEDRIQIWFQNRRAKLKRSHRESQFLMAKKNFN

Sequence of PROP1 (Homo sapiens, UniProt O75360 56-141, R99H) (O75360 56-141 R99H): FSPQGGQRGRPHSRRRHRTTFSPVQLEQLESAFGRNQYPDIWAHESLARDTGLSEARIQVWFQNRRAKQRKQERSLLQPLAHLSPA
Sequence of PROP1 (Homo sapiens, UniProt O75360 56-141, F88S) (O75360 56-141 F88S): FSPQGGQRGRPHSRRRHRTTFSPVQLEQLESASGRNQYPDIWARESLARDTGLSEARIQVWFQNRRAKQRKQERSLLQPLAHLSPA
Sequence of PROP1 (Homo sapiens, UniProt O75360 56-141) (O75360 56-141): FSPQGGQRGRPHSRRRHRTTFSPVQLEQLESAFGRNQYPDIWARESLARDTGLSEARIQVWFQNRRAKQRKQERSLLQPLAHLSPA
Sequence of VAX1 (Q5SQQ9 86-172): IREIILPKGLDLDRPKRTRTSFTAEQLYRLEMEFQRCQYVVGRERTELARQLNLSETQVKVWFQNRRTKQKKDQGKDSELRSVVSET

With GTCTCGAA the binding signal (PROP1 [1]) was 6.78 upbm affinity estimate (log intensity, higher = more binding, comparable within an allelic series), the binding signal (PROP1 [2]) was 6.8 upbm affinity estimate (log intensity, higher = more binding, comparable within an allelic series) and the binding signal (PROP1 [3]) was 7.1 upbm affinity estimate (log intensity, higher = more binding, comparable within an allelic series).

GCAAATAA was tested, and the binding signal (PROP1 [1]) was 9 upbm affinity estimate (log intensity, higher = more binding, comparable within an allelic series), the binding signal (PROP1 [2]) was 8.48 upbm affinity estimate (log intensity, higher = more binding, comparable within an allelic series) and the binding signal (PROP1 [3]) was 7.34 upbm affinity estimate (log intensity, higher = more binding, comparable within an allelic series).

With AAAAATTT the binding signal (PROP1 [1]) was 8.27 upbm affinity estimate (log intensity, higher = more binding, comparable within an allelic series), the binding signal (PROP1 [2]) was 7.95 upbm affinity estimate (log intensity, higher = more binding, comparable within an allelic series) and the binding signal (PROP1 [3]) was 7.46 upbm affinity estimate (log intensity, higher = more binding, comparable within an allelic series).

For AGAGCCGG, the binding signal (PROP1 [1]) was 6.81 upbm affinity estimate (log intensity, higher = more binding, comparable within an allelic series), the binding signal (PROP1 [2]) was 6.67 upbm affinity estimate (log intensity, higher = more binding, comparable within an allelic series) and the binding signal (PROP1 [3]) was 6.47 upbm affinity estimate (log intensity, higher = more binding, comparable within an allelic series).

In the case of GTGCGCCA, the binding signal (PROP1 [1]) is reported as 6.79 upbm affinity estimate (log intensity, higher = more binding, comparable within an allelic series), the binding signal (PROP1 [2]) is reported as 6.83 upbm affinity estimate (log intensity, higher = more binding, comparable within an allelic series) and the binding signal (PROP1 [3]) is reported as 6.75 upbm affinity estimate (log intensity, higher = more binding, comparable within an allelic series).

With TGATTACA the binding signal (PROP1 [1]) was 9.42 upbm affinity estimate (log intensity, higher = more binding, comparable within an allelic series), the binding signal (PROP1 [2]) was 8.57 upbm affinity estimate (log intensity, higher = more binding, comparable within an allelic series) and the binding signal (PROP1 [3]) was 7.5 upbm affinity estimate (log intensity, higher = more binding, comparable within an allelic series).

In the case of GACAGGGC, the binding signal (PROP1 [1]) is reported as 6.65 upbm affinity estimate (log intensity, higher = more binding, comparable within an allelic series), the binding signal (PROP1 [2]) is reported as 6.63 upbm affinity estimate (log intensity, higher = more binding, comparable within an allelic series) and the binding signal (PROP1 [3]) is reported as 6.47 upbm affinity estimate (log intensity, higher = more binding, comparable within an allelic series).

For GATAGTTA, the binding signal (PROP1 [1]) was 8.6 upbm affinity estimate (log intensity, higher = more binding, comparable within an allelic series), the binding signal (PROP1 [2]) was 8.09 upbm affinity estimate (log intensity, higher = more binding, comparable within an allelic series) and the binding signal (PROP1 [3]) was 7.39 upbm affinity estimate (log intensity, higher = more binding, comparable within an allelic series).

With AGTAAATA the binding signal (PROP1 [1]) was 8.94 upbm affinity estimate (log intensity, higher = more binding, comparable within an allelic series), the binding signal (PROP1 [2]) was 8.48 upbm affinity estimate (log intensity, higher = more binding, comparable within an allelic series) and the binding signal (PROP1 [3]) was 7.6 upbm affinity estimate (log intensity, higher = more binding, comparable within an allelic series).

TCCAATCA was tested, and the binding signal (PROP1 [1]) was 8.66 upbm affinity estimate (log intensity, higher = more binding, comparable within an allelic series), the binding signal (PROP1 [2]) was 8.18 upbm affinity estimate (log intensity, higher = more binding, comparable within an allelic series) and the binding signal (PROP1 [3]) was 7.02 upbm affinity estimate (log intensity, higher = more binding, comparable within an allelic series).

AACTATAT was tested, and the binding signal (PROP1 [1]) was 8.71 upbm affinity estimate (log intensity, higher = more binding, comparable within an allelic series) and the binding signal (PROP1 [3]) was 7.61 upbm affinity estimate (log intensity, higher = more binding, comparable within an allelic series).

GGCCACCA was tested, and the binding signal (PROP1 [1]) was 6.96 upbm affinity estimate (log intensity, higher = more binding, comparable within an allelic series), the binding signal (PROP1 [2]) was 6.82 upbm affinity estimate (log intensity, higher = more binding, comparable within an allelic series) and the binding signal (PROP1 [3]) was 6.75 upbm affinity estimate (log intensity, higher = more binding, comparable within an allelic series).

With CCAGGGTC the binding signal (PROP1 [1]) was 6.75 upbm affinity estimate (log intensity, higher = more binding, comparable within an allelic series), the binding signal (PROP1 [2]) was 6.85 upbm affinity estimate (log intensity, higher = more binding, comparable within an allelic series) and the binding signal (PROP1 [3]) was 6.62 upbm affinity estimate (log intensity, higher = more binding, comparable within an allelic series).

AATTGGCG was tested, and the binding signal (PROP1 [1]) was 9.12 upbm affinity estimate (log intensity, higher = more binding, comparable within an allelic series), the binding signal (PROP1 [2]) was 8.88 upbm affinity estimate (log intensity, higher = more binding, comparable within an allelic series) and the binding signal (PROP1 [3]) was 7.29 upbm affinity estimate (log intensity, higher = more binding, comparable within an allelic series).

With ATCAACGG the binding signal (VAX1) was 9.55 upbm affinity estimate (log intensity, higher = more binding, comparable within an allelic series).

For ATTATGGG, the binding signal (PROP1 [1]) was 9.26 upbm affinity estimate (log intensity, higher = more binding, comparable within an allelic series), the binding signal (PROP1 [2]) was 8.87 upbm affinity estimate (log intensity, higher = more binding, comparable within an allelic series) and the binding signal (PROP1 [3]) was 7.21 upbm affinity estimate (log intensity, higher = more binding, comparable within an allelic series).

CGCGAACC was tested, and the binding signal (PROP1 [1]) was 6.6 upbm affinity estimate (log intensity, higher = more binding, comparable within an allelic series), the binding signal (PROP1 [2]) was 6.67 upbm affinity estimate (log intensity, higher = more binding, comparable within an allelic series) and the binding signal (PROP1 [3]) was 6.71 upbm affinity estimate (log intensity, higher = more binding, comparable within an allelic series).

For CCGATGGC, the binding signal (PROP1 [1]) was 6.65 upbm affinity estimate (log intensity, higher = more binding, comparable within an allelic series), the binding signal (PROP1 [2]) was 6.61 upbm affinity estimate (log intensity, higher = more binding, comparable within an allelic series) and the binding signal (PROP1 [3]) was 6.61 upbm affinity estimate (log intensity, higher = more binding, comparable within an allelic series).

In the case of AATCACCT, the binding signal (PROP1 [1]) is reported as 8.74 upbm affinity estimate (log intensity, higher = more binding, comparable within an allelic series) and the binding signal (PROP1 [3]) is reported as 7.3 upbm affinity estimate (log intensity, higher = more binding, comparable within an allelic series).

For AATCACAT, the binding signal (PROP1 [1]) was 9.48 upbm affinity estimate (log intensity, higher = more binding, comparable within an allelic series) and the binding signal (PROP1 [3]) was 7.46 upbm affinity estimate (log intensity, higher = more binding, comparable within an allelic series).

In the case of CCTGTTAC, the binding signal (PROP1 [1]) is reported as 7.8 upbm affinity estimate (log intensity, higher = more binding, comparable within an allelic series) and the binding signal (PROP1 [3]) is reported as 7.11 upbm affinity estimate (log intensity, higher = more binding, comparable within an allelic series).

With ATCACTAA the binding signal (PROP1 [1]) was 8.89 upbm affinity estimate (log intensity, higher = more binding, comparable within an allelic series), the binding signal (PROP1 [2]) was 8.2 upbm affinity estimate (log intensity, higher = more binding, comparable within an allelic series) and the binding signal (PROP1 [3]) was 7.19 upbm affinity estimate (log intensity, higher = more binding, comparable within an allelic series).

For GCTCCGCA, the binding signal (PROP1 [1]) was 6.82 upbm affinity estimate (log intensity, higher = more binding, comparable within an allelic series), the binding signal (PROP1 [2]) was 6.82 upbm affinity estimate (log intensity, higher = more binding, comparable within an allelic series) and the binding signal (PROP1 [3]) was 6.66 upbm affinity estimate (log intensity, higher = more binding, comparable within an allelic series).

GCGGCCGA was tested, and the binding signal (PROP1 [1]) was 6.81 upbm affinity estimate (log intensity, higher = more binding, comparable within an allelic series), the binding signal (PROP1 [2]) was 6.82 upbm affinity estimate (log intensity, higher = more binding, comparable within an allelic series) and the binding signal (PROP1 [3]) was 6.76 upbm affinity estimate (log intensity, higher = more binding, comparable within an allelic series).

CACGTCGC was tested, and the binding signal (PROP1 [1]) was 6.91 upbm affinity estimate (log intensity, higher = more binding, comparable within an allelic series), the binding signal (PROP1 [2]) was 6.79 upbm affinity estimate (log intensity, higher = more binding, comparable within an allelic series) and the binding signal (PROP1 [3]) was 6.8 upbm affinity estimate (log intensity, higher = more binding, comparable within an allelic series).

For AATCAATT, the binding signal (HESX1) was 8.86 upbm affinity estimate (log intensity, higher = more binding, comparable within an allelic series).
